Laboratory results as given in PubChem BioAssay (Tox21).
Inconclusive results are not listed. The source made the active and inactive calls. Unless noted, the call rests on the fitted dose curve; in most records, active means well fitted curve in the direction sought with a large enough effect in the repeat runs; inconclusive means weak or mixed curves; inactive means no such curve, though single readings can be large; an effect the other way counts as inactive or inconclusive.

Tests used:
[1] = molecular target: Progesterone receptor (Homo sapiens) (UniProt P06401); test: qHTS assay to identify small molecule antagonists of the progesterone receptor (PR) signaling pathway (AID 1346795; active means well fitted inhibition curve with a large enough effect in the signal ratio in the repeat runs, not every such curve was filed as active; the % refers to the signal ratio; further: potency means the concentration at half of the fitted maximal effect)
Progesterone receptor (Homo sapiens), sequence (P06401 whole entry, looked up): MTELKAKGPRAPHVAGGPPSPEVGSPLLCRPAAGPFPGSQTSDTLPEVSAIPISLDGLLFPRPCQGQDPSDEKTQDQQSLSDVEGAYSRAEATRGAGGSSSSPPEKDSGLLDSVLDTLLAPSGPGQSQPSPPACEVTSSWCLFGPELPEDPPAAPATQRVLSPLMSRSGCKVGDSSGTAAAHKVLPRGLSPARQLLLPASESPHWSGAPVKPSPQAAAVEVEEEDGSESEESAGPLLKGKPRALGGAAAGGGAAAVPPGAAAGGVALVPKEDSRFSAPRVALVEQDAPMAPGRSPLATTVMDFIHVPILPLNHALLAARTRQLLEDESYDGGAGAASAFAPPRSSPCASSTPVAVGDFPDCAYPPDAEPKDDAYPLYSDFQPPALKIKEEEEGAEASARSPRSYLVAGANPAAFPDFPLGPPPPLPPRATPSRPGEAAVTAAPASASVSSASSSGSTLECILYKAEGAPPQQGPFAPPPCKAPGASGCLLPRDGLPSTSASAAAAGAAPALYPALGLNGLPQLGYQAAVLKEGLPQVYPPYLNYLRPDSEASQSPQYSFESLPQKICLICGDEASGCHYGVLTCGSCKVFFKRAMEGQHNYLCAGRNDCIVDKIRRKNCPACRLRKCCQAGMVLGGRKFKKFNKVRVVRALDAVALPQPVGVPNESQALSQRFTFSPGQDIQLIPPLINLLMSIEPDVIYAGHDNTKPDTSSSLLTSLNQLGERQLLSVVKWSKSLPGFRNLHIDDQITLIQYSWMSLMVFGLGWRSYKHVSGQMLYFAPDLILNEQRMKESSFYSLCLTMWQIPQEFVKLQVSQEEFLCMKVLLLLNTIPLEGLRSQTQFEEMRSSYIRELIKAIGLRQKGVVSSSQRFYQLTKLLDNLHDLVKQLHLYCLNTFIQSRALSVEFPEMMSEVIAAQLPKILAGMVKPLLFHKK
Outline: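 Read-out is fluorescence from the LiveBLAzer B/G FRET substrate, cleaved by a UAS-controlled beta-lactamase in PR-UAS-bla HEK293T cells after 16 hr exposure to compound plus 1 nM promegestone (final), followed by 2 hr at room temperature.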

[2] = qHTS assay to identify small molecule antagonists of the TGF-beta/Smad signaling pathway - cell viability counter screen (AID 1346824); further: nearly all actives have a fitted effect of over 50% in size
Outline: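 Cytotoxicity counter-screen run in the same wells as the beta-lactamase Smad reporter read: CellTiter-Glo luminescence after 30 min at room temperature. HEK 293T SBE-bla cells had 5 hr compound exposure at 37 C with TGF-beta1 (0.25 ng/mL stock).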

[3] = qHTS assay to identify small molecule agonists of the TGF-beta/Smad signaling pathway - cell viability counter screen (AID 1346829); further: top concentration of the series differs between compounds; nearly all actives have a fitted effect of over 45% in size
Outline: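 Here the cytotoxicity of library compounds is measured in SBE-bla HEK 293T cells treated for 5 hr, using CellTiter-Glo added to wells already read for the beta-lactamase reporter.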

[4] = qHTS assay to identify small molecule agonists of the TGF-beta/Smad signaling pathway (AID 1346859; active means well fitted activation curve with a large enough effect in the signal ratio in the repeat runs, not every such curve was filed as active; the % refers to the signal ratio; further: series mostly up to about 77 µM)
Outline: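 SBE-bla HEK 293T, 4,000 cells/well, plated o/n; cpd in DMSO, 5 hr, 37 C/5% CO2; B/G FRET substrate 2 hr RT; ex 405, em 460/530 nm.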

[5] = molecular target: Thyrotropin-releasing hormone receptor (Homo sapiens) (UniProt P34981); test: qHTS assay to identify small molecule antagonists of the thyrotropin-releasing hormone receptor (TRHR) signaling pathway (AID 1346877; active means well fitted inhibition curve with a large enough effect in the repeat runs, not every such curve was filed as active; further: series mostly up to about 51 µM)
Thyrotropin-releasing hormone receptor (Homo sapiens), sequence (P34981 whole entry, looked up): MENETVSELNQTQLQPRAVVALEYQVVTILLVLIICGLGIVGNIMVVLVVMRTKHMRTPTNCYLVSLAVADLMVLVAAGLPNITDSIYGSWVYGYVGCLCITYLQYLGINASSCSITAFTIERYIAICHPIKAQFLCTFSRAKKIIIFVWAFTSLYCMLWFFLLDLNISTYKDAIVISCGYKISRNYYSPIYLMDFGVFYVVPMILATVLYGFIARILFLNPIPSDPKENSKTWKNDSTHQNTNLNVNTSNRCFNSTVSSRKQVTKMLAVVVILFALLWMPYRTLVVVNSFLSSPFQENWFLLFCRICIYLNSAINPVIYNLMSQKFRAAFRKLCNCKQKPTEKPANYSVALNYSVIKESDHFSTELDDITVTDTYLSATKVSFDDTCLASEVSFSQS
Outline: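 TRHR-expressing HEK293 cells were seeded, cultured 18 h at 37 °C, then loaded with calcium dye for 2 h. Compounds were pre-incubated 5 min at room temperature before 1 nM TRH (final) was added, and kinetic fluorescence was recorded for 3 min.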

[6] = molecular target: Thyrotropin-releasing hormone receptor (Homo sapiens) (UniProt P34981); test: qHTS assay to identify small molecule agonists of the thyrotropin-releasing hormone receptor (TRHR) signaling pathway (AID 1346891; calls by dose curve; further: series mostly up to about 58 µM)
Outline: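 Intracellular calcium rise, read as fluorescence every second for 3 min, served as the agonist signal in dye-loaded HEK293 cells expressing TRHR; each compound ran at 15 concentrations in triplicate.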

[7] = Human pregnane X receptor (PXR) small molecule agonists, qHTS cell viability counter screen (AID 1346977); further: nearly all actives have a fitted effect of over 50% in size; further: potency means the concentration at half of the fitted maximal effect
Outline: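 PXR-Luc HepG2, 2,000 cells/well, 5% charcoal-stripped FBS; 5hr settle; cpd 24hr, 37C/5% CO2; CellTiter-Fluor at 23hr, read 1hr later (fluorescence).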

[8] = Caspase-3/7 induction in HepG2 cells by small molecules, qHTS assay (AID 1346978); further: nearly all actives have a fitted effect of over 15% in size
Outline: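 Caspase-3/7 induction was measured by Caspase-Glo 3/7 luminescence (30 min, room temperature) after a 17 hr compound exposure of wild-type HepG2 cells seeded at 2,000 per well and pre-incubated 5 hr.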

[9] = Caspase-3/7 induction in CHO-K1 cells by small molecules, qHTS cell viability counter screen (AID 1346979); further: nearly all actives have a fitted effect of over 35% in size; further: potency means the concentration at half of the fitted maximal effect
Outline: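 Cells (CHO-K1, wild type) are plated at 1,500 per well and incubated 5hr. Test compounds in DMSO are then pinned in, followed by 16hr at 37C and 5% CO2. Viability is read by CellTiter-Fluor fluorescence after 1hr.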

[10] = Caspase-3/7 induction in CHO-K1 cells by small molecules, qHTS assay (AID 1346980); further: nearly all actives have a fitted effect of over 15% in size
Outline: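 Luminescent Caspase-Glo 3/7 read (30min, room temperature) quantified apoptosis induction. Cells were wild-type CHO-K1, treated with compound for 17hr at 37 C and 5% CO2.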

[11] = molecular target: Nuclear receptor subfamily 1 group I member 2 (Homo sapiens) (UniProt O75469); test: Human pregnane X receptor (PXR) small molecule agonists, qHTS assay (AID 1346982); further: nearly all actives have a fitted effect of over 35% in size; further: potency means the concentration at half of the fitted maximal effect
Nuclear receptor subfamily 1 group I member 2 (Homo sapiens), sequence (O75469 whole entry, looked up): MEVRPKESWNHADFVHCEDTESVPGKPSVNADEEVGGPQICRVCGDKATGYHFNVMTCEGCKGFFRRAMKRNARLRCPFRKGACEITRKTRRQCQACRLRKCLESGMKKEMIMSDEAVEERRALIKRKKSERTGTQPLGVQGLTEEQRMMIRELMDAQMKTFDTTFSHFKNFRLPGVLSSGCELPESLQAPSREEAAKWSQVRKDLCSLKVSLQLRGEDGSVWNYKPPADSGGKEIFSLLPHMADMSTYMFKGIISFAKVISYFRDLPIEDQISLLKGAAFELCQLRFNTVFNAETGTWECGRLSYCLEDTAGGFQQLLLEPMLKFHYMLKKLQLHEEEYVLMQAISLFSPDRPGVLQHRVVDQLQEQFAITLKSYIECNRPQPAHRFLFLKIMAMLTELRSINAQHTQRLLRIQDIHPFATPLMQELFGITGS
Outline: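 PXR-Luc HepG2 cells (CYP3A4 promoter-driven luciferase) were seeded in medium with 5% charcoal-stripped FBS, left 5 hr at 37 C, then exposed to compounds in DMSO for 24 hr. Luminescence was read after ONE-Glo addition.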

[12] = molecular target: Cytochrome P450 2C19 (Homo sapiens) (UniProt P33261); test: Cytochrome P450 Family 2 Subfamily C Member 19 (CYP2C19) small molecule antagonists: luciferase reporter qHTS assay (AID 1671197); further: nearly all actives have a fitted effect of over 65% in size; further: potency means the concentration at half of the fitted maximal effect; on activity change, negative = inhibition: series mostly up to about 120 µM
Cytochrome P450 2C19 (Homo sapiens), sequence (P33261 whole entry, looked up): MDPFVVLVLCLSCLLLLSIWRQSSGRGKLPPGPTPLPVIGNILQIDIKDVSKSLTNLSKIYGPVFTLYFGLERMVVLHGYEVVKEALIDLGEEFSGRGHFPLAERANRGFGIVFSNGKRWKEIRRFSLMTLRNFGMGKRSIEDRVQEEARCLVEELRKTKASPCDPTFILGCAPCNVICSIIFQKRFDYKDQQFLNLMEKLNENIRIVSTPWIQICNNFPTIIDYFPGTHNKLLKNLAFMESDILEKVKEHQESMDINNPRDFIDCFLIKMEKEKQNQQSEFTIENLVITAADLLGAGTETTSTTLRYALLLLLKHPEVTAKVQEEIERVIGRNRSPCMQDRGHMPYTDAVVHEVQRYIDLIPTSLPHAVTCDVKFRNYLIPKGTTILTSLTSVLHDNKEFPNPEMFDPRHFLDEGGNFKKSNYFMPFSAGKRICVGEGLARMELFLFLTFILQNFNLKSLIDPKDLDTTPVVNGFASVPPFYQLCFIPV
Outline: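 Light output is proportional to CYP2C19 activity: proluciferin substrate is converted to luciferin, then detected by a luciferin detection reagent that also stops the 1 h, 37C NADPH-driven reaction. Ketoconazole serves as positive control.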

[13] = qHTS assay to identify small molecule antagonists of the progesterone receptor (PR) signaling pathway - cell viability counter screen (AID 1346798); further: nearly all actives have a fitted effect of over 50% in size; further: potency means the concentration at half of the fitted maximal effect;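 on activity change, negative = cytotoxicity: HEK293T PR-UAS-bla cells stimulated with the agonist R5020; series mostly up to about 92 µM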
Outline: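 HEK293T PR-UAS-bla, 2% charcoal-stripped FBS; 4 hr pre-plate; cpd + R5020, 16 h 37C; LiveBLAzer read first; then CellTiter-Glo 30 min RT, luminescence.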

[14] = qHTS assay to identify small molecule agonists of the progesterone receptor (PR) signaling pathway - cell viability counter screen (AID 1346799; calls by dose curve; further: nearly all actives have a fitted effect of over 45% in size; further: potency means the concentration at half of the fitted maximal effect)
Outline: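 Luminescence from CellTiter-Glo, added after the beta-lactamase FRET read in the same wells, gave cytotoxicity in PR-UAS-bla HEK293T cells treated with compounds for 16 hr at 37C.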

[15] = molecular target: Nuclear receptor subfamily 1 group I member 2 (Rattus norvegicus) (UniProt Q9R1A7); test: Rat pregnane X receptor (rPXR) activation by small molecules, qHTS assay (AID 1346983); details: rPXR luciferase reporter cells, One-Glo luminescence, 24 h; max activation: hits give high values; further: nearly all actives have a fitted effect of over 20% in size
Nuclear receptor subfamily 1 group I member 2 (Rattus norvegicus), sequence (Q9R1A7 whole entry, looked up): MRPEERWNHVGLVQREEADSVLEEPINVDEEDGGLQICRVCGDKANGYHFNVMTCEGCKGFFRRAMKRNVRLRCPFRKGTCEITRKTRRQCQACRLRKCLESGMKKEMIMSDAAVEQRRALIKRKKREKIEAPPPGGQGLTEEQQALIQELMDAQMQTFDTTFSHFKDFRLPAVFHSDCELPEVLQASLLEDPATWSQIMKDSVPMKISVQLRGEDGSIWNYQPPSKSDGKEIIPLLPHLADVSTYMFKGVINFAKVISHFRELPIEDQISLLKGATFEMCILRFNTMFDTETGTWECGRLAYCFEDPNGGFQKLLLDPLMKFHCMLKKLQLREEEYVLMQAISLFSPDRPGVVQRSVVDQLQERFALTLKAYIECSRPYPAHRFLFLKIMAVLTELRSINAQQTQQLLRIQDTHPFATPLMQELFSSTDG
Outline: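 Luminescent readout (One-Glo luciferase, 30 min room temperature) followed 24 hr compound treatment at 37 C of rPXR cells plated 2,000 per well and preincubated 5hr; qHTS format with compounds delivered in DMSO.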

[16] = molecular target: Nuclear receptor subfamily 1 group I member 2 (Homo sapiens) (UniProt O75469); test: CYP3A4 induction through human pregnane X receptor (PXR) by small molecules, qHTS assay (AID 1346984); further: nearly all actives have a fitted effect of over 40% in size
Outline: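 DPX-2 cells (HepG2 co-transfected with PXR and CYP3A4 promoter-luciferase) treated with compounds 24 h at 37C; luciferin-IPA CYP3A4 substrate 3uM final added for 3 h, then One-Glo; luminescence read. qHTS format.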

[17] = molecular target: Nuclear receptor subfamily 1 group I member 2 (Homo sapiens) (UniProt O75469); test: Human pregnane X receptor (PXR) activation by small molecules, qHTS assay (AID 1346985); further: nearly all actives have a fitted effect of over 40% in size
Outline: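 DPX-2 cells (HepG2 co-transfected with a PXR response element and a CYP3A4-promoter luciferase construct) were seeded at 2,000 per well, rested 5 hr at 37C, then exposed to DMSO-dissolved compounds for 24 hr. Activation was read as luciferase luminescence.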

[18] = molecular target: Cytochrome P450 2D6 (Homo sapiens) (UniProt P10635); test: Cytochrome P450 Family 2 Subfamily D Member 6 (CYP2D6) small molecule antagonists: luciferase reporter qHTS assay (AID 1671196); further: nearly all actives have a fitted effect of over 50% in size; further: potency means the concentration at half of the fitted maximal effect; on activity change, negative = inhibition: series mostly up to about 120 µM
Cytochrome P450 2D6 (Homo sapiens), sequence (P10635 whole entry, looked up): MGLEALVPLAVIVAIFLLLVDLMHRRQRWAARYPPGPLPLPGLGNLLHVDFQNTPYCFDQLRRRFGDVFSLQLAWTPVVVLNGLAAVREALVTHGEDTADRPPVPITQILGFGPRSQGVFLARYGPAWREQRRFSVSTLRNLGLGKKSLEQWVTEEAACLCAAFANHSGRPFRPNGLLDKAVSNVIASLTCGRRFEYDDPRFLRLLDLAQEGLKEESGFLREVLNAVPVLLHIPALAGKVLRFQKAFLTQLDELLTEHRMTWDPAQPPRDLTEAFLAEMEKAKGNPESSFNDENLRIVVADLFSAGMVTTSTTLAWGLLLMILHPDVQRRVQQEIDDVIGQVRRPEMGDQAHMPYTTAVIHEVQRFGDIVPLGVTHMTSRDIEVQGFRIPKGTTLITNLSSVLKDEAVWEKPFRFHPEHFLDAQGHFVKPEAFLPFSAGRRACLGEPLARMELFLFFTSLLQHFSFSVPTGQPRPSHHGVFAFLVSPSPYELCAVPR
Outline: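 CYP2D6 enzyme–substrate mix was held with compound for 10 min at room temperature, then NADPH regeneration solution was added and the reaction ran 1 h at room temperature. Luciferin product was detected by luminescence after 20 min with detection reagent.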

[19] = Caspase-3/7 induction in HepG2 cells by small molecules, qHTS cell viability counter screen (AID 1346981); further: nearly all actives have a fitted effect of over 30% in size; further: potency means the concentration at half of the fitted maximal effect; on activity change, negative = cytotoxicity: series mostly up to about 92 µM
Outline: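 Wild-type HepG2 cells (2,000/well) were allowed to settle for 5 hr at 37 C, 5% CO2, then dosed with compounds in DMSO by pin transfer. After 16 hr at 37 C, CellTiter-Fluor was added and fluorescence read 1 hr later.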
On the % scale 0 is the no-effect control and ±100 the full control effect.

COC(=O)C(C)(C)C
inactive: Potency [1] | outcome [2] | outcome [3] | outcome [4] | outcome [5] | outcome [6] | Potency [7] | Potency [8] | Potency [9] | Potency [10] | Potency [11]
active: Potency [12] 32.2 µM

CC1=CC(=C(c2ccc(N)cc2)c2ccc(N)cc2)C=CC1=N
inactive: activity change, negative = inhibition [1] 5.6% [at 8.39 µM] | activity change, negative = cytotoxicity [13] 5.81% [at 8.39 µM] | activity change, negative = cytotoxicity [14] 0% [at 8.39 µM] | activity change, negative = cytotoxicity [3] 4.82% [at 6.97 µM] | activation [4] 8.28% [at 6.97 µM] | activation [11] -7.87% [at 8.39 µM] | max activation [15] -21.7% | Potency [16] | Potency [17]

Cc1nc2sccn2c(=O)c1CCN1CCC(=C(c2ccc(F)cc2)c2ccc(F)cc2)CC1
inactive: Potency [13] | outcome [2] | outcome [3] | Potency [8] | Potency [9] | Potency [10] | Potency [11]
active: Potency [14] 29.8 µM | Potency [18] 15.5 µM

NC(=O)c1ccccc1C(N)=O
active: Potency [12] 40.1 µM
inactive: Potency [1] | Potency [13] | outcome [2] | outcome [3] | outcome [4] | outcome [5] | outcome [6] | Potency [7] | Potency [8] | Potency [10] | Potency [19] | Potency [11]

CC(C)NC(=O)c1ccccc1N
inactive: Potency [13] | outcome [2] | outcome [3] | outcome [4] | outcome [5] | outcome [6] | Potency [7] | Potency [8] | Potency [9] | Potency [10] | Potency [19] | Potency [11] | Potency [18] | Potency [12]

CCOC(=O)CC(O)(CC(=O)OCC)C(=O)OCC
active: Potency [12] 35.6 µM
inactive: Potency [13] | Potency [14] | outcome [2] | outcome [3] | outcome [4] | Potency [7] | Potency [9] | Potency [10] | Potency [11] | Potency [18]

O=C1c2ccccc2C(=O)C1c1ccc2cc(S(=O)(=O)O)cc(S(=O)(=O)O)c2n1
inactive: outcome [2] | outcome [3] | outcome [4] | outcome [5] | outcome [6] | Potency [10] | Potency [11] | Potency [18]
active: Potency [13] 20.9 µM | Potency [14] 18.6 µM | Potency [7] 37.2 µM | Potency [9] 33.1 µM | Potency [19] 33.1 µM

Oc1ccc(Oc2ccccc2)cc1
active: Potency [1] 20.6 µM | Potency [11] 46.1 µM | Potency [18] 26.8 µM | Potency [12] 26.8 µM
inactive: Potency [13] | outcome [2] | outcome [3] | outcome [4] | Potency [7] | Potency [8] | Potency [10] | Potency [19]

COC(=O)/C=C/C(C)=C\C=C\C(C)=C\C=C\C=C(C)\C=C\C=C(C)\C=C\C(=O)O
active: Potency [11] 54.5 µM | Potency [18] 39.9 µM
inactive: Potency [1] | Potency [14] | outcome [3] | outcome [4] | outcome [5] | outcome [6] | Potency [7] | Potency [8] | Potency [9] | Potency [10] | Potency [19]

Cc1c(Nc2ncccc2C(=O)O)cccc1C(F)(F)F
inactive: Potency [1] | outcome [2] | outcome [3] | outcome [5] | outcome [6] | Potency [7] | Potency [8] | Potency [9] | Potency [10] | Potency [19] | max activation [15] -1.47% | Potency [16] | Potency [17] | Potency [18] | Potency [12]

Cc1cccc(C)c1NC(=O)CN1CCCC1
inactive: Potency [13] | Potency [14] | outcome [2] | outcome [3] | outcome [4] | Potency [8] | Potency [9] | Potency [10] | Potency [19] | Potency [11] | max activation [15] -2.58% | Potency [16] | Potency [17] | Potency [12]

CO[C@@H]1[C@@H](O[C@@H]2O[C@H](C)[C@@H](O[C@H]3C[C@@](C)(O)[C@@H](O)[C@H](C)O3)[C@H](N(C)C)[C@H]2O)[C@@H](CC=O)C[C@@H](C)[C@@H](O[C@@H]2CC[C@H](N(C)C)[C@@H](C)O2)/C=C/C=C/C[C@@H](C)OC(=O)C[C@H]1OC(C)=O
inactive: Potency [13] | outcome [2] | outcome [3] | outcome [4] | outcome [5] | outcome [6] | Potency [8] | Potency [10] | Potency [19] | Potency [18] | Potency [12]

Cc1ccc(NC(=O)c2ccc(CN3CCN(C)CC3)cc2)cc1Nc1nccc(-c2cccnc2)n1
active: Potency [9] 23.7 µM
inactive: Potency [13] | outcome [2] | outcome [3] | Potency [8] | Potency [10] | max activation [15] -10.6% | Potency [18] | Potency [12]

O=P(c1ccccc1)(c1ccccc1)c1ccccc1
active: Potency [11] 27.3 µM | Potency [12] 5.64 µM
inactive: Potency [1] | Potency [14] | outcome [2] | outcome [3] | outcome [4] | outcome [5] | outcome [6] | Potency [7] | Potency [9] | Potency [10] | Potency [19] | Potency [18]

O=C(O)COCC(=O)O
inactive: Potency [1] | Potency [13] | outcome [2] | outcome [3] | outcome [4] | outcome [5] | outcome [6] | Potency [7] | Potency [8] | Potency [10] | Potency [11] | Potency [18] | Potency [12]

CO[C@@H]1COCC[C@@H]1N[C@@H]1CC[C@@](C(=O)N2CCc3ncc(C(F)(F)F)cc3C2)(C(C)C)C1
active: Potency [18] 35.4 µM
inactive: Potency [13] | outcome [2] | outcome [3] | outcome [5] | outcome [6] | Potency [7] | Potency [8] | Potency [9] | Potency [19] | Potency [11] | Potency [12]

CCCCOc1ccc(N)cc1
active: Potency [11] 54.5 µM | Potency [12] 28.3 µM
inactive: Potency [1] | Potency [13] | Potency [14] | outcome [3] | outcome [5] | outcome [6] | Potency [8] | Potency [9] | Potency [10] | Potency [19]

CC(COc1ccccc1)NC(C)C(O)c1ccc(O)cc1 (stereo not drawn)
inactive: Potency [1] | Potency [14] | outcome [2] | outcome [3] | outcome [4] | outcome [5] | outcome [6] | Potency [8] | Potency [9] | Potency [10] | Potency [19] | max activation [15] 3.54% | Potency [16] | Potency [17]
active: Potency [11] 23.7 µM | Potency [18] 0.55 µM | Potency [12] 8.71 µM
